Experimental data from PubChem BioAssay (NCI).
Compounds without any hit were thinned out: in the full panel of roughly 79,000, 15% have a hit. Unmarked numbers belong to inactive results. The source made the active and inactive calls. Rule as the data show it: active = growth inhibition above about 70%; inactive = the rest.

Assay: NCI Yeast Anticancer Drug Screen. Data for the rad50EPP+ strain (AID 151);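 also: 0% = growth of vehicle-treated control cultures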
Conditions: S. cerevisiae rad50 mutant strain, at 33.0 µM, active compounds read high
In short: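 In this screen, rad50EPP+ yeast were exposed to compounds. Growth inhibition was scored against vehicle-treated controls.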

| Compound | growth inhibition |
| --- | --- |
| O=CC=C(c1ccccc1)c1ccccc1 | 43% |
| FC(F)(F)c1nc2nc(Cl)c(Cl)nc2n1CCCN1CCOCC1 | 2% |
| BrCC[P+](c1ccccc1)(c1ccccc1)c1ccccc1 | 88% (active) |
| N#CSc1ccc(S(N)(=O)=O)cc1 | -86% |
| O=[N+]([O-])c1ccc2nc3ccccc3cc2c1 | 90% (active) |
| O=C(NC(Nc1ccc(F)c(Cl)c1)(C(F)(F)F)C(F)(F)F)C(C(F)(F)F)C(F)(F)F | -16% |
| O=C(/C=C\c1ccc(Cl)cc1Cl)c1cccs1 | 55% |
| O=C(NCCCCNCCCNC(=O)c1cc(-c2ccccc2)nc2ccccc12)c1cc(-c2ccccc2)nc2ccccc12 | 32% |
| NC(=NCc1ccccc1)N/N=C\c1ccnc2ccccc12 | 1% |
| CCCCN(CCCC)CCSc1ccc(Cl)cc1 | 35% |
| COc1cc(C2C3=C(COC3=O)Oc3cc4c(cc32)OCO4)ccc1O (stereo not drawn) | 4% |
| C#CCCCc1ccccc1 | 23% |
| CCc1ccc(NS(=O)(=O)c2ccccc2)c([N+](=O)[O-])c1 | 53% |
| COc1ccc(C2c3cc4c(cc3OC(C)(O)C2C)OCO4)c(OC)c1 (stereo not drawn) | 7% |
| COC(=O)c1ccc(CCC2=CC(=O)C(Br)=CC2=O)cc1 | 62% |
| NNC(=O)CCc1ccc2ccc3ccccc3c2c1 | 34% |
| Cn1c2ccccc2c(=O)c2cc(NC(=O)CCCCC(=O)Nc3ccc4c(c3)c(=O)c3ccccc3n4C)ccc21 | 55% |
| CC(CC(C)(C)[N+](C)(C)C)[N+](C)(C)C (stereo not drawn) | 4% |
| CC1CCN(CCC(=O)c2ccc(Cl)cc2)CC1 | -2% |
| CCCCCCCCCCCCCCC(C(=O)[O-])[n+]1ccccc1 (stereo not drawn) | 3% |

| Compound | growth inhibition |
| --- | --- |
| CNC1C(OC2C(OC3C(O)C(O)C(N=C(N)N)C(O)C3N=C(N)N)OC(C)C2(O)CO)OC(CO)C(O)C1O (stereo not drawn) | -3% |
| O=C(O)c1ccccc1-c1ccccc1C(=O)Nc1ccc2c(c1)Cc1ccccc1-2 | 10% |
| O=[N+]([O-])c1cccc2nc3ccccc3c(NCCCN3CCOCC3)c12 | 92% (active) |
| C=CC(C)(O)CCC1C(=C)C(O)CC2C(C)(C)CCCC12C (stereo not drawn) | 0% |
| CN1c2ccc(Cl)cc2C(=O)NC1c1ccc([N+](=O)[O-])s1 (stereo not drawn) | 61% |
| [O-][n+]1c2ccc(O)cc2nc2ccc(Br)cc21 | 75% (active) |
| O=C1c2ccccc2-c2nc3ccccc3nc21 | 95% (active) |
| CCCCN1C(=O)N(c2ccc(OCC)cc2)C2N(CCCC)C1C(C)(C)C2(C)C (stereo not drawn) | 19% |
| CO[C@H]1C[C@](C)(O)Cc2cc3c(c(O)c21)C(=O)c1c(O)cc2c(c1C3=O)O[C@@H]1O[C@@]2(C)[C@H](O)[C@@H](N(C)C)[C@@H]1O | -12% |
| COc1cc2c(cc1[N+](=O)[O-])C(=O)C(Br)(Br)CCC2 | 100% (active) |
| O=C1OC(CCl)CN1/N=C/c1ccc([N+](=O)[O-])o1 (stereo not drawn) | 47% |
| CN(C)CCOc1ccc2c(c1)C/C(=C/c1ncc([N+](=O)[O-])n1C)C2=O | 35% |
| CCCCCCCCCCCCCCCCCCN(C)CC(COP(=O)([O-])OCC[N+](C)(C)C)OC (stereo not drawn) | 98% (active) |
| CC(C)c1ccccc1NC(=O)/C(Cl)=C(\Cl)C(=O)O | 21% |
| O=[N+]([O-])C(=C(Sc1ccccc1)Sc1ccccc1)C(Cl)=C(Cl)Cl | 49% |
| C(=C\c1ccccc1)/COc1ccccc1C(N1CCOCC1)n1nc2ccccc2n1 (stereo not drawn) | 64% |
| O=C1C(Nc2ccccc2)=C(Oc2ccccc2)C(=O)c2ccccc21 | 58% |
| CCN(CC)CCN1C(=O)c2cccc3cc(OC)cc(c23)C1=O | 86% (active) |
| CN(C)Cc1cc(N=Nc2ccc(Cl)cc2)cc(CN(C)C)c1O | 43% |

Same assay, conditions: S. cerevisiae rad50 mutant strain, at 100.0 µM, active compounds read high

| Compound | growth inhibition |
| --- | --- |
| O=CC=C(c1ccccc1)c1ccccc1 | 83% (active) |
| FC(F)(F)c1nc2nc(Cl)c(Cl)nc2n1CCCN1CCOCC1 | 4% |
| BrCC[P+](c1ccccc1)(c1ccccc1)c1ccccc1 | 95% (active) |
| N#CSc1ccc(S(N)(=O)=O)cc1 | -14% |
| O=[N+]([O-])c1ccc2nc3ccccc3cc2c1 | 96% (active) |
| O=C(NC(Nc1ccc(F)c(Cl)c1)(C(F)(F)F)C(F)(F)F)C(C(F)(F)F)C(F)(F)F | 2% |
| O=C(/C=C\c1ccc(Cl)cc1Cl)c1cccs1 | 58% |
| O=C(NCCCCNCCCNC(=O)c1cc(-c2ccccc2)nc2ccccc12)c1cc(-c2ccccc2)nc2ccccc12 | 91% (active) |
| NC(=NCc1ccccc1)N/N=C\c1ccnc2ccccc12 | 4% |
| CCCCN(CCCC)CCSc1ccc(Cl)cc1 | 55% |
| COc1cc(C2C3=C(COC3=O)Oc3cc4c(cc32)OCO4)ccc1O (stereo not drawn) | 15% |
| C#CCCCc1ccccc1 | 67% |
| CCc1ccc(NS(=O)(=O)c2ccccc2)c([N+](=O)[O-])c1 | 75% (active) |
| COc1ccc(C2c3cc4c(cc3OC(C)(O)C2C)OCO4)c(OC)c1 (stereo not drawn) | 4% |
| COC(=O)c1ccc(CCC2=CC(=O)C(Br)=CC2=O)cc1 | 88% (active) |
| NNC(=O)CCc1ccc2ccc3ccccc3c2c1 | 58% |
| Cn1c2ccccc2c(=O)c2cc(NC(=O)CCCCC(=O)Nc3ccc4c(c3)c(=O)c3ccccc3n4C)ccc21 | 80% (active) |
| CC(CC(C)(C)[N+](C)(C)C)[N+](C)(C)C (stereo not drawn) | -1% |
| CC1CCN(CCC(=O)c2ccc(Cl)cc2)CC1 | -7% |
| CCCCCCCCCCCCCCC(C(=O)[O-])[n+]1ccccc1 (stereo not drawn) | 39% |

| Compound | growth inhibition |
| --- | --- |
| CNC1C(OC2C(OC3C(O)C(O)C(N=C(N)N)C(O)C3N=C(N)N)OC(C)C2(O)CO)OC(CO)C(O)C1O (stereo not drawn) | -10% |
| O=C(O)c1ccccc1-c1ccccc1C(=O)Nc1ccc2c(c1)Cc1ccccc1-2 | 25% |
| O=[N+]([O-])c1cccc2nc3ccccc3c(NCCCN3CCOCC3)c12 | 96% (active) |
| C=CC(C)(O)CCC1C(=C)C(O)CC2C(C)(C)CCCC12C (stereo not drawn) | -40% |
| CN1c2ccc(Cl)cc2C(=O)NC1c1ccc([N+](=O)[O-])s1 (stereo not drawn) | 67% |
| [O-][n+]1c2ccc(O)cc2nc2ccc(Br)cc21 | 77% (active) |
| O=C1c2ccccc2-c2nc3ccccc3nc21 | 81% (active) |
| CCCCN1C(=O)N(c2ccc(OCC)cc2)C2N(CCCC)C1C(C)(C)C2(C)C (stereo not drawn) | 30% |
| CO[C@H]1C[C@](C)(O)Cc2cc3c(c(O)c21)C(=O)c1c(O)cc2c(c1C3=O)O[C@@H]1O[C@@]2(C)[C@H](O)[C@@H](N(C)C)[C@@H]1O | 33% |
| COc1cc2c(cc1[N+](=O)[O-])C(=O)C(Br)(Br)CCC2 | 96% (active) |
| O=C1OC(CCl)CN1/N=C/c1ccc([N+](=O)[O-])o1 (stereo not drawn) | 73% (active) |
| CN(C)CCOc1ccc2c(c1)C/C(=C/c1ncc([N+](=O)[O-])n1C)C2=O | 59% |
| CCCCCCCCCCCCCCCCCCN(C)CC(COP(=O)([O-])OCC[N+](C)(C)C)OC (stereo not drawn) | 98% (active) |
| CC(C)c1ccccc1NC(=O)/C(Cl)=C(\Cl)C(=O)O | 99% (active) |
| O=[N+]([O-])C(=C(Sc1ccccc1)Sc1ccccc1)C(Cl)=C(Cl)Cl | 48% |
| C(=C\c1ccccc1)/COc1ccccc1C(N1CCOCC1)n1nc2ccccc2n1 (stereo not drawn) | 95% (active) |
| O=C1C(Nc2ccccc2)=C(Oc2ccccc2)C(=O)c2ccccc21 | 60% |
| CCN(CC)CCN1C(=O)c2cccc3cc(OC)cc(c23)C1=O | 93% (active) |
| CN(C)Cc1cc(N=Nc2ccc(Cl)cc2)cc(CN(C)C)c1O | 91% (active) |
